Common to all, as to test: NCI-60 one-dose screen, 48 h (100 = growth as untreated, 0 = no growth, -100 = all killed)
Holding throughout (settings): 10 µM unless noted

Assay [1] has as its system HCT-15 colon.
The subject of assay [2] is HT29 colon.
Assay [3] relates to SNB-75 CNS.
Assay [4] concerns SNB-19 CNS.
Assay [5] has as its system U251 CNS.
Assay [6] has as its system PC-3 prostate.
Assay [7] deals with SK-MEL-5 melanoma.
In assay [8] the test system is UACC-62 melanoma.
The test system of assay [9] is LOX IMVI melanoma.
The subject of assay [10] is SK-MEL-28 melanoma.
The subject of assay [11] is SK-MEL-2 melanoma.
Assay [12] relates to EKVX NSCLC.
Assay [13] relates to SN12C renal.
The test system of assay [14] is UO-31 renal.
Assay [15] has as its system TK-10 renal.
Assay [16] concerns ACHN renal.
Assay [17] has as its system A498 renal.
Assay [18] concerns CCRF-CEM leukemia.
Assay [19] relates to MOLT-4 leukemia.
Assay [20] deals with SR leukemia.

About 83,000 compounds went through this panel and 20% of them were active in at least one assay; those are over-represented in the sample as a whole.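 Compound tested at a single concentration for 48 hours in 96-well plates; a percent growth value below 10 was scored as active.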 Values without a mark were called inactive. Calls of active or inactive are those of the source.

Results on eight molecules are retold here after PubChem BioAssay (NCI).

`Nc1c(C(=O)Nc2ccccc2Cl)sc2nc3c(cc12)CN(Cc1ccccc1)CC3`: the growth was 95.7% in assay [1]; 101% in assay [2]; 113% in assay [3]; 109% in [4]; 114% in assay [5]; 104% in [6]. For the same molecule, the growth in assay [7] is 97.7%; in assay [8] it was 101%; in assay [9], 99.7%; in assay [10], 102%; in assay [11], 95.6%; in assay [12], 93%. Further, the growth is 101% in [13]; 99.7% in assay [14]; 98.5% in assay [15]; 104% in [16]; 85.4% in assay [17]; 91.7% in [18]. The figures for the growth in [19] and in [20] were 89.6% and 87.1%, respectively.

In the case of `Cc1c(Cl)cccc1NC(=O)c1sc2nc3c(cc2c1N)CCCCC3`, the growth in assay [1] was 30.1%; in assay [2] it was 9.15% (active); in assay [3], 9.95% (active); in [4] it was 34.2%; in [5], 24.2%; in [6], 37.9%. For the same molecule, the growth was 45.8% in assay [7]; 39.6% in assay [8]; 41.8% in [9]; 72.6% in assay [10]; 48.5% in assay [11]; 42.2% in assay [12]. For the same molecule, the growth was 44.9% in assay [13]; 55.2% in assay [14]; 65.6% in assay [15]; 62.5% in [16]; -3.71% (active) in assay [17]; 9.59% (active) in assay [18]. The growth in [19] is 14.4%; in assay [20], 12.8%.

As to `O=C1Nc2ccc(Br)cc2/C1=N\N=C/c1cn(Cc2ccccc2)c2ccccc12`, the growth is 103% in assay [1]; 91% in assay [2]; 84.7% in assay [3]; 98% in assay [4]; 94.6% in assay [5]; 75.1% in assay [6]. The growth in [7] was 97.2%; in assay [8], 79.4%; in assay [9], 98.1%; in assay [10] it was 105%; in assay [11] it was 91.3%; in assay [12], 56.2%. Moreover, the growth in assay [13] is 84.5%; in assay [14] it was 75.7%; in [15], 82.4%; in assay [16], 98.9%; in assay [17], 15.3%; in assay [18], 81.1%. For the same molecule, the growth was 67% in [19] and 80.1% in [20].

Take `O=C1Nc2ccc(Cl)cc2/C1=N/c1nc(-c2ccc(F)cc2)cs1`: the growth in assay [1] is 43.9%; in [2], 22.6%; in assay [3], 58.6%; in [4], 34.1%; in [5], 25.4%; in assay [6] it was 17.4%. Further, the growth in assay [7] is 41.7%; in [8] it was 7.64% (active); in [9], 19.5%; in assay [10], 42.6%; in assay [11], 39.9%; in assay [12], 44.5%. Further, the growth in [13] was 54.8%; in [14], 50.4%; in assay [15] it was 59.2%; in assay [16], 48.5%; in assay [17], 33.3%; in assay [18] it was 11.1%. Further, the results for the growth in assay [19] and in [20] were 1.99% (active) and 1.96% (active), respectively.

With `O=[N+]([O-])c1ccc(Oc2ccc(-c3ccccc3)cc2)cc1`, the growth is 81.8% in assay [1]; 76.6% in [2]; 93.5% in [3]; 94% in assay [4]; 88.5% in assay [5]; 75.8% in [6]. For the same molecule, the growth in assay [7] was 88.2%; in assay [8], 63%; in assay [9], 96.3%; in assay [10], 105%; in [11], 103%; in [12], 85.1%. Also, the growth in assay [13] is 96.6%; in [14], 79.5%; in [15] it was 88.5%; in [16], 101%; in assay [17] it was 84.5%; in assay [18] it was 78.3%. The growth in assay [19] was 70.4%; in assay [20], 77.8%.

Consider `CCn1cc(C(=O)O)c(=O)c2cc(F)c(N3CCN(CC(=O)Nc4ccc(/C(C)=N/OC)cc4)CC3)cc21`, for which the growth is 90.5% in assay [1]; 94% in [2]; 76.8% in [3]; 91.7% in assay [4]; 94.3% in assay [5]; 85.5% in assay [6]. Further, the growth in assay [7] is 96.4%; in assay [8], 90.5%; in [9] it was 80%; in assay [10] it was 100%; in assay [11] it was 109%; in assay [12] it was 95.5%. For the same molecule, the growth is 101% in [13]; 79.9% in assay [14]; 101% in assay [15]; 103% in assay [16]; 92.9% in assay [17]; 105% in assay [18]. The results for the growth in [19] and in assay [20] were 96.4% and 82.6%, respectively.

With `C=C1C(=O)O[C@H]2[C@H]1CC/C(COC(=O)c1cn(C)c3ccccc13)=C\CC[C@@]1(C)O[C@@H]21`, the growth was -44.9% (active) in assay [1]; -77.2% (active) in assay [2]; 59% in assay [3]; 25.6% in [4]; 11.7% in assay [5]; -55.1% (active) in assay [6]. Further, the growth was 4.24% (active) in assay [7]; -51.1% (active) in assay [8]; -86.5% (active) in [9]; -22% (active) in assay [10]; -60% (active) in [11]; -29.1% (active) in assay [12]. The growth in assay [13] was -40.3% (active); in assay [14] it was -93.5% (active); in [15], -75.2% (active); in [16], -82.7% (active); in assay [17], 65.4%; in assay [18], 1.59% (active). Besides, the results for the growth in assay [19] and in [20] were -0.986% (active) and -9.81% (active), respectively.

Consider `O=c1c2ccccc2oc2ccc(OCCCCCCN3CCCCCC3)cc12`, for which the growth in assay [1] is 7.65% (active); in [2] it was 8.09% (active); in assay [3] it was 88.7%; in assay [4], 58.3%; in assay [5], 38.9%; in assay [6], 34%. The growth is -36.7% (active) in [7]; -53.4% (active) in assay [8]; 19.1% in assay [9]; 38.5% in assay [10]; 76.9% in assay [11]; 62.8% in [12]. Further, the growth in assay [13] was 55%; in [14] it was 41.8%; in assay [15], 66.3%; in assay [16] it was 65.7%; in [17] it was 70.2%; in assay [18], 43.3%. The growth was 6.07% (active) in assay [19] and 1.08% (active) in assay [20].
